Experimental data: PubChem BioAssay
The source made the active and inactive calls.

What was measured:
Albumin (Bos taurus) = Albumin (Bos taurus) (UniProt P02769); assay: compounds binding labelled BSA control protein – biochemical, small-molecule microarray, Alexa647 label, 635/667 nm fluorescence, artefact control for SMM control protein annotation, profiling panel (AID 1118); details: BSA-A647 binding, fluorescence 635 nm, higher = more signal;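 note: score merges 667 nm emission intensity and signal-to-noise per printed compound spot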
Sequence of Albumin (Bos taurus) (P02769 whole entry, looked up): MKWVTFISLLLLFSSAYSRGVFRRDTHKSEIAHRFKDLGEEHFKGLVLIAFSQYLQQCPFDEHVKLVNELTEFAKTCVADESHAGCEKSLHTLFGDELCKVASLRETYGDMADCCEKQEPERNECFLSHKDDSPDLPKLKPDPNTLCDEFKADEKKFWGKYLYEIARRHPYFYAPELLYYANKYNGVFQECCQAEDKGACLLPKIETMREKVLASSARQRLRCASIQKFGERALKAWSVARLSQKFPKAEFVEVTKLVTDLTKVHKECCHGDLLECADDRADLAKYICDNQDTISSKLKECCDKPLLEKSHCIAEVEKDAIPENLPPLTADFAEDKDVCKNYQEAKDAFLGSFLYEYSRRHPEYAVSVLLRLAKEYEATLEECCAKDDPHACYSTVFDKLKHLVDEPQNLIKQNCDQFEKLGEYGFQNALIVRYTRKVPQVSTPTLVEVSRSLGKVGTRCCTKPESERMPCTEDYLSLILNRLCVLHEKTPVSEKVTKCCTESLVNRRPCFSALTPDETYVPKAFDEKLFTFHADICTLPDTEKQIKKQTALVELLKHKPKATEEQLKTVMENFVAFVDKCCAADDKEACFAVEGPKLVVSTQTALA

[1] = probe aXIP binding to arrayed compounds – biochemical, NeuroSMM set, 635/667 nm fluorescence, primary screen (AID 1119); details: small-molecule microarray, higher = more signal, called active from +8 up or from −8 down;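 note: probe is the protein aXip251-270 applied at 1 µg/mL to compound-printed slides; binding of probe to printed compounds measured as 667 nm fluorescence plus signal to noise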
[2] = probe aNOTCH3 binding on compound microarray – biochemical, small-molecule microarray, 635/667 nm fluorescence, primary screen (AID 1120); details: higher = more signal;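 note: probe is a biotin-tagged antibody raised against NOTCH3 rather than NOTCH3 protein; score merges spot fluorescence near 667 nm with spot signal to noise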
[3] = probe aNOTCH2 binding on compound microarray – biochemical, small-molecule microarray, 635/667 nm fluorescence, primary screen (AID 1121); details: higher = more signal;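 note: score merges feature fluorescence read at 667 nm with its signal to noise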
[4] = target: Carbonic anhydrase 2 (Homo sapiens) (UniProt P00918); assay: compounds binding carbonic anhydrase 2 – biochemical, small-molecule microarray, Alexa647-labelled CAII, profiling panel (AID 1122); details: CAII-A647 binding fluorescence, higher = more signal
[5] = COS7 lysate on small-molecule microarray, probe aHis, 635 nm (AID 1123); details: COS7 cell lysate, fluorescence, higher = more signal;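 note: z-score combines 667nm fluorescence intensity with signal-to-noise per printed compound spot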
[6] = probe aLAP1 signal on lysate-treated microarray – cell lysate, small-molecule microarray, COS7 lysate, primary screen (AID 1124); details: probe aLAP1, fluorescence, higher = more signal;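 note: lysate comes from COS7 cells expressing LAP1 and is applied at 0.3 µg/mL; score merges spot fluorescence near 667 nm with signal-to-noise over triplicate slides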
Sam68 (KHDRBS1) = assay: compounds binding KHDRBS1 protein – biochemical, small-molecule microarray, 635 nm fluorescence, primary screen (AID 1125); details: higher = more signal;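 note: score merges 667 nm channel intensity with signal to noise over triplicate slides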
[7] = test system: Chordin-like protein 2 (CHRDL2); assay: compounds binding chordin-like 2 – biochemical, small-molecule microarray, 635 nm fluorescence, primary screen (AID 1126); details: fluorescence 635 nm, higher = more signal;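 note: printed compound slides probed with Chrdl2 protein at 4 µg/mL for 1 h at 4 C; score merges 667 nm emission intensity with signal to noise over three replicate slides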
[8] = target: Concanavalin-A (Canavalia ensiformis) (UniProt P02866); assay: compounds binding concanavalin A lectin – biochemical, small-molecule microarray, Alexa647 label, 635 nm, artefact control for SMM control protein annotation, primary screen (AID 1127); details: ConA-A647 binding fluorescence, higher = more signal;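 note: z combines 667 nm emission intensity with signal-to-noise across three replicate slides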
Sequence of Concanavalin-A (Canavalia ensiformis) (P02866 whole entry, looked up): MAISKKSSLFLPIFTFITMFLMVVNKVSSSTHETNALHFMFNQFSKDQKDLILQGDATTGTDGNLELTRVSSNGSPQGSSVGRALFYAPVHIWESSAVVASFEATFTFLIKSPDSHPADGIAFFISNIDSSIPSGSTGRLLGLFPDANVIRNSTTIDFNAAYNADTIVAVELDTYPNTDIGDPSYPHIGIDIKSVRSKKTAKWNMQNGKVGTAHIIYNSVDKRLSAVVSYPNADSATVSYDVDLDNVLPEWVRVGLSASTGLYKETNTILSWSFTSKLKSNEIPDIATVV

[9] = compounds binding Alexa647 anti-His antibody – biochemical, small-molecule microarray, 635 nm fluorescence, artefact control for SMM control protein annotation, primary screen (AID 1128); details: higher = more signal;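 note: score merges feature fluorescence with signal-to-noise for each printed compound spot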
[10] = test system: Human papillomavirus type 1a E7 protein (residues 1-88); assay: HPV1a E7 small-molecule binders, primary screen, biochemical, small-molecule microarray, residues 1-88, 635 nm (AID 1129); details: small-molecule microarray binding, fluorescence 635 nm; higher = more signal
[11] = target: Focal adhesion kinase 1 (Homo sapiens) (UniProt Q05397); assay: PTK2 protein binding on printed compound slides – biochemical, small-molecule microarray, 635/667 nm fluorescence, BSA, DTT, primary screen (AID 1130); details: 635 nm fluorescence, higher = more signal;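 note: composite of spot emission at 667 nm and signal to noise over triplicate slides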
Sequence of Focal adhesion kinase 1 (Homo sapiens) (Q05397 whole entry, looked up): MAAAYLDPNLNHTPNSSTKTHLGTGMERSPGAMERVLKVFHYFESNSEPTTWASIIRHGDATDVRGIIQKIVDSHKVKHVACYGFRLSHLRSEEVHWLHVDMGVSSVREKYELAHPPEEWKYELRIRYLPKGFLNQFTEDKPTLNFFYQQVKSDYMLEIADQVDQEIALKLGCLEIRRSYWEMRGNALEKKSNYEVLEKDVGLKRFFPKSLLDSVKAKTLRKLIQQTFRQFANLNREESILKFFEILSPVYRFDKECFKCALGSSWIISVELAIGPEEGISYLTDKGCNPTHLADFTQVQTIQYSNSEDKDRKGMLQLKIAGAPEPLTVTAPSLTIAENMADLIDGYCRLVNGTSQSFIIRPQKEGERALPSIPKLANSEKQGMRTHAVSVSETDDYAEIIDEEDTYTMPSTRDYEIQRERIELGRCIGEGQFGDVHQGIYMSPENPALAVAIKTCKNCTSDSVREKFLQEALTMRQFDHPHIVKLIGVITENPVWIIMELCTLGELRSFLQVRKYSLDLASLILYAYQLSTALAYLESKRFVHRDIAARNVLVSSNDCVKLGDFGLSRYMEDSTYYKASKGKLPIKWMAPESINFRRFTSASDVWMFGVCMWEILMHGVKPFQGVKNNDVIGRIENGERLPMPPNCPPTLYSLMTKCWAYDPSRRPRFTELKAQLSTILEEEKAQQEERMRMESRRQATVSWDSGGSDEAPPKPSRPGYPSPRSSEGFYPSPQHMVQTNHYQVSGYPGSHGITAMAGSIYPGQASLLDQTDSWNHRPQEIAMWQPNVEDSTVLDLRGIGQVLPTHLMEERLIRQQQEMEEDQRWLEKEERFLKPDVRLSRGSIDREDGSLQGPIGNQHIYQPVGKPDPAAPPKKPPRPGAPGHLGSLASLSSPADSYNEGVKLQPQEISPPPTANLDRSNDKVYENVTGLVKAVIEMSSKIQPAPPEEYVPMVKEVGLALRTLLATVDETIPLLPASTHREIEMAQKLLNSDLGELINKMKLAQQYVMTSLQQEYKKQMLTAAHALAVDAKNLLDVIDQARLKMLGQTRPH

[12] = test system: Fibrinogen (Alexa647-labelled); assay: Alexa647-fibrinogen binding to printed small molecules – biochemical, small-molecule microarray, 635/667 nm fluorescence, artefact control for SMM control-protein annotation, profiling panel (AID 1131); details: fibrinogen-A647 binding fluorescence, higher = more signal;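 note: z-score merges 667 nm fluorescence with per-spot signal-to-noise over triplicate slides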
[13] = target: Follistatin (Homo sapiens) (UniProt P19883); assay: FST protein binding to printed compounds – biochemical, small-molecule microarray, 635/667 nm fluorescence, primary screen (AID 1132); details: 635 nm fluorescence, higher = more signal
Sequence of Follistatin (Homo sapiens) (P19883 whole entry, looked up): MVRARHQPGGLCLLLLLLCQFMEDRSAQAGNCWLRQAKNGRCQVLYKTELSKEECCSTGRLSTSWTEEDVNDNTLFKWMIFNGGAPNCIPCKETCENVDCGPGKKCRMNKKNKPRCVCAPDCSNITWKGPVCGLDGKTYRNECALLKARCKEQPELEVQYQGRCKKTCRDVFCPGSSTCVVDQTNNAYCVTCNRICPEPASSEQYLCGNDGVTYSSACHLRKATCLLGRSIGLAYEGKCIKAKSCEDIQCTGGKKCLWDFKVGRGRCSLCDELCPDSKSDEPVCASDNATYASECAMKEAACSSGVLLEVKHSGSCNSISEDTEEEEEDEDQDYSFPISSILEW

[14] = target: Fibroblast growth factor 2 (Homo sapiens) (UniProt P09038); assay: basic fibroblast growth factor binding to printed compounds – biochemical, small-molecule microarray, 635/667 nm fluorescence, primary screen (AID 1133); details: FGF2, fluorescence 635/667, higher = more signal
Sequence of Fibroblast growth factor 2 (Homo sapiens) (P09038 whole entry, looked up): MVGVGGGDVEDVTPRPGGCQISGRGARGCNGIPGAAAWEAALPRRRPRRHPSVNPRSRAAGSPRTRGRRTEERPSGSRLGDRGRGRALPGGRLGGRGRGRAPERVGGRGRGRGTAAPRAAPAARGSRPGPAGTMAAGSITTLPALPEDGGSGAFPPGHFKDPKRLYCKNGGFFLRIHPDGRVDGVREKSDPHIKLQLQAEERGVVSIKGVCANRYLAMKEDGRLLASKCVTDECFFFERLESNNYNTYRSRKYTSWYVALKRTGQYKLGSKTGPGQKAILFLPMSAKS

[15] = JC-1 mitochondrial potential readout, lung cancer cells – cell-based, A549, JC-1 fluorescence, basal, 24 h, 100 nL, profiling panel (AID 1138); details: higher = more signal;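 note: A549 lung adenocarcinoma cells under basal conditions with no added stimulus; test concentration not given here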
Lefty1 = Lefty1 protein binding to printed compounds – biochemical, small-molecule microarray, 635/667 nm fluorescence, primary screen (AID 1139); details: fluorescence 635/667, higher = more signal
[16] = test system: wheat germ agglutinin (Triticum aestivum), Alexa647-labelled; assay: Alexa647-WGA lectin binding to printed small molecules – biochemical, small-molecule microarray, 635/667 nm fluorescence, artefact control for SMM control-protein annotation, profiling panel (AID 1140); details: WGA-A647 binding, 635 nm fluorescence, higher = more signal;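 note: score merges 667 nm feature emission with signal to noise over triplicate slides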
[17] = target: Luciferin 4-monooxygenase (Photinus pyralis) (UniProt P08659); assay: inhibition of purified Photinus pyralis luciferase – biochemical, luminescence, purified enzyme, 2006 set, primary screen (AID 1141); details: purified firefly luciferase, SteadyGlo luminescence, 30 min; higher = more signal, called active from +8 up or from −8 down;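 note: cell-free assay with purified firefly luciferase at 100 ng per well in PBS; test concentration not given here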
Sequence of Luciferin 4-monooxygenase (Photinus pyralis) (P08659 whole entry, looked up): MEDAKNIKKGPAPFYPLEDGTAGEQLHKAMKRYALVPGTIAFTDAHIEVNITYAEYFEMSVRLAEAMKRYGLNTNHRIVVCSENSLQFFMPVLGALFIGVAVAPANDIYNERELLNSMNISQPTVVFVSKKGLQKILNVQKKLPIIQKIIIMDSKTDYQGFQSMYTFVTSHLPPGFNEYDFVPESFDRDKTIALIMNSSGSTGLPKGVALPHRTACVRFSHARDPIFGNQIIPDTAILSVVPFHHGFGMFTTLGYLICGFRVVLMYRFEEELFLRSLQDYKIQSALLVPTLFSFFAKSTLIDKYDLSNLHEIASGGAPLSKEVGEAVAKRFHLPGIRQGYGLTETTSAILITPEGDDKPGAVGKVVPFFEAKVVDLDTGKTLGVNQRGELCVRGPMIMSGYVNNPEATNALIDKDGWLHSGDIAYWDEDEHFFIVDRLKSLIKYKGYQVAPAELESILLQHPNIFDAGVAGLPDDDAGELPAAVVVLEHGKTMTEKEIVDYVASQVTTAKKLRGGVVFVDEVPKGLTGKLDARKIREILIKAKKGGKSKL

SMILES	composite z-score (Albumin (Bos taurus))	composite Z-score [1]	composite z-score [2]	composite z-score [3]	composite z-score [4]	composite z-score [5]	composite z-score [6]	composite z-score (Sam68 (KHDRBS1))	composite z-score [7]	composite z-score [8]	composite z-score [9]	composite z-score [10]	composite z-score [11]	composite z-score [12]	composite z-score [13]	composite z-score [14]	z-score [15]	composite z-score (Lefty1)	composite z-score [16]	z-score [17]
Cc1ccc(S[C@]2(C(=O)NCC(F)(F)F)CC(=O)N(C(C)C)[C@@H]2c2ccc(CO)cc2I)cc1	-0.667	0.314 (inactive)	-0.276	-0.0557	0.742	0.506	0.106	-0.749	-0.445	-0.967	-1.45	-0.68	-0.188	-1.11	-0.366	0.0888	0.758	-1.13	-0.86	-1.01 (inactive)
CCOC1=C2C(CN(S(=O)(=O)c3ccc(C)cc3)C2c2ccc(C)cc2)C2C(=O)N(c3ccccc3)C(=O)C2C1 (stereo not given)	0.453	0.0045 (inactive)	0.24	-0.0665	0.676	1.58	0.377	0.814	0.479	0.654	0.727	1.15	0.553	0.783	0.475	0.301	-0.368	0.535	0.4	1.09 (inactive)
O=C1c2ccccc2[C@](Cc2ccccc2I)(C(=O)NC2CC2)[C@H](c2ccc(CO)cc2)N1Cc1ccccc1	-0.213	0.476 (inactive)	-0.0055	-0.0495	0.711	1.7	0.478	0.512	-0.0374	0.894	-0.025	0.0081	-0.186	0.471	0.885	1.16	-0.194	-0.502	0.322	0.873 (inactive)
C#CCN(CC=C(C)C)[C@H](CO)c1ccccc1	-0.258	0.289 (inactive)	0.0081	-0.0819	-0.0144	-0.41	-0.277	0.584	-0.184	-0.711	-0.237	0.729	-0.122	-0.0376	0.391	0.295	-1.47	-0.0431	-0.196	0.648 (inactive)
COc1ccc(CCNC(=O)[C@@]2(C)c3ccccc3C(=O)N(Cc3cc(F)cc(C(F)(F)F)c3)[C@H]2c2ccc(CO)cc2)cc1	-0.825	0.633 (inactive)	-0.189	-0.054	0.726	1.71	0.54	-0.342	0.126	-0.307	0.421	0.682	0.212	0.0066	0.179	0.132	-0.233	-0.953	0.606	-0.947 (inactive)
O=C1NC(=O)C2C1C=CC(C(O)C(c1ccccc1)c1ccccc1)N2Nc1ccc(Cl)cc1Cl (stereo not given)	0.766	-0.713 (inactive)	0.263	0.0409	0.584	1.84	0.0766	0.993	-0.483	0.788	-0.138	1.15	0.682	0.852	0.896	-0.301	-0.815	-0.0329	0.587	0.231 (inactive)
CN1C(=O)C2C=CC(C(O)c3ccc(I)cc3)N(N3CCCCC3)C2C1=O (stereo not given)	0.999	0.891 (inactive)	0.748	0.0196	0.608	2.85	0.879	1.32	-0.119	1.15	1.09	1.21	0.578	0.924	1.24	-0.148	0.158	0.459	1.2	-1.05 (inactive)
CC(C)(C)OC(=O)CC[C@@]12N=C(c3ccc(OCCCO)cc3)O[C@@H]1c1ccccc1N(CCS(=O)(=O)c1ccccc1)C2=O	-0.458	0.733 (inactive)	0.106	-0.179	0.73	1.59	0.184	0.461	0.623	1.14	2.03	1.19	0.412	0.129	1.3	0.109	0.84	0.644	0.653	-7.46 (inactive)
COc1ccc(C(O)C2C=CC3C(=O)N(c4ccccc4)C(=O)C3N2Nc2ccc(C(C)C)cc2)cc1OCc1ccccc1 (stereo not given)	0.895	0.868 (inactive)	0.307	0.194	0.576	1.78	0.902	1.33	-0.443	1.12	0.893	1.17	-0.149	0.973	1.22	0.254	-0.182	0.094	1.22	-1.96 (inactive)
COc1ccc(CCNC(=O)[C@@H]2c3ccccc3C(=O)N(C3Cc4ccccc4C3)[C@H]2c2ccc(CO)cc2)cc1	0.397	0.131 (inactive)	-0.0725	-0.0907	0.705	2.21	0.0554	0.73	-0.551	0.542	1.12	0.655	1.02	0.92	0.25	0.0201	0.997	-0.0376	0.645	0.672 (inactive)
O=C1C2C=CC(C(O)C(c3ccccc3)c3ccccc3)N(n3cnnc3)C2C(=O)N1Cc1ccccc1 (stereo not given)	0.057	0.0479 (inactive)	0.116	-0.0294	0.635	2.61	0.599	1.3	0.121	1.07	0.305	1.21	0.638	0.977	0.552	1.54	-0.806	0.0063	0.131	1.01 (inactive)
